An excerpt weighted towards active compounds, which were near 1.1% of everything screened.
GC-B act: GC-B (human) receptor activation | P20594 | HEK293-GC-B cells, CNP EC30, cGMP TR-FRET; 0% at EC30 CNP, 100% saturating CNP | activation, % at 10 µM | 370,000 compounds, 0.11% hits | AID 1920062;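 active = activation at 10 µM reaching about 35% in either raw or pattern-adjusted values, limit read from the data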
FAS-TE inh: inhibitors of human fatty acid synthase thioesterase domain; P49327; recombinant FAS-TE, OMFH fluorogenic substrate, fluorescence endpoint; inhibition, % at 15 µM; 360,000 compounds, 0.67% hits;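 active = compounds whose normalised, plate-corrected inhibition of enzyme fluorescence in the single-dose primary screen is 50% or more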;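 note: 0% = DMSO with enzyme and 100% = substrate without enzyme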
aDG glyco up: alpha-DG glycosylation activation; Pro5-aDG cells, alpha-DG glycosylation AlphaScreen (IIH6); 0% Pro5, 100% B10-LARGE cell signal; activation, % at 10 µM; 360,000 compounds, 0.22% hits;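 active = activation of at least 8% versus controls, or a plate z-score of at least 8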;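 note: Pro5 are CHO cells carrying HIG-tagged alpha-DG that lacks glycosylation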
GC-A act: GC-A (human) enzyme activation; HEK293 GC-A cells, cGMP TR-FRET, EC30 ANP; 0% at EC30 ANP, 100% saturating ANP; activation, % at 10 µM; 370,000 compounds, 0.14% hits; in the data active = activation above about 40%
aDG glyco conf: confirmation of alpha dystroglycan glycosylation activators. activation, % at 10 µM (by protocol). AID 651671. shares compounds with aDG glyco up. Pro5-aDG cells, alpha-DG glycosylation, IIH6 AlphaLISA; scaled to LARGE-overexpressing B10 cells as 100%. 600 compounds, 17% hits;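 active = activation of at least 7% in one or more replicates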;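 note: cells exposed to compound for two days before detection; 0% = DMSO-treated Pro5 cells and 100% = DMSO-treated B10-LARGE cells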
Active calls of the source: *; . = no result given; ! = a repeat was not active.

SMILES	GC-B act	FAS-TE inh	aDG glyco up	GC-A act	aDG glyco conf
CC1CCN(c2ccccc2NC(=O)c2cc([N+](=O)[O-])ccc2N2CCOCC2)CC1	-10	34	0	0	.
CCOC(=O)[C@@]12CN(C(=O)OC(C)(C)C)CC=C1N(Cc1ccc(OC)cc1)C(=O)[C@H]2CC(=O)NCCC(C)C	4	.	.	-4	.
Cc1ccc(CS(=O)Cc2ccc(C(=O)NCc3cccs3)o2)cc1 (stereo not drawn)	1	-2	6.1*	-2	0
CC1CCN(c2ccc(C(=O)O)cc2NS(=O)(=O)c2cccc3cccnc23)CC1	4	.	.	0	.
O=C(COC(=O)c1ccc(S(=O)(=O)N2CCOCC2)cc1)Nc1nc(-c2ccccc2)cs1	2	17	6.2*	-2	0
CC(C)Nc1nc(-c2ccccn2)nc(-c2ccccc2)c1C#N	2	-3	8.8*	3	1
CCCN1CC(=O)N2[C@H](C[C@@]3(n4ccc5ccccc54)c4ccccc4N(S(=O)(=O)c4ccccc4)[C@@H]23)C1=O	5	.	.	-4	.
O=C1C(Cl)=C(NCc2ccco2)C(=O)c2ccccc21	-6	-4	11*	-6	10*
Nc1[nH]c(C(=O)c2ccccc2)c(-c2ccc3ccccc3c2)c1C(=O)NC1CC1	-3	.	.	-8	.
Cc1ccc(S(=O)(=O)N2CCOCC2)cc1C(=O)NC1CCCCC1	4	-7	50*	2	-1
CN(Cc1ccccc1)C(=O)c1ccc(NC(=O)Cc2ccc(NC(=O)C3CCCN(C(=O)C4CCC4)C3)cc2)cc1 (stereo not drawn)	7	-3	0	1	.
COC(=O)[C@]12C[C@H](CC(=O)NCC34CC5CC(CC(C5)C3)C4)C(=O)N(Cc3ccccc3)C1=C[C@H](C(C)(C)C)O[C@@H]2C	3	.	.	-4	.
CCCCNC(=O)C[C@H]1C[C@@]2(C(=O)OC)C(=C[C@H](C3CCCC3)O[C@@H]2C)N(CCC2=CCCCC2)C1=O	-2	.	.	-1	.
CCCC(=O)N(Cc1cc(=O)[nH]c2ccccc12)c1ccccc1	3	-6	5.6*	-12	1
O=C(Cc1ccccc1)NCC(=O)N/N=C/c1ccc([N+](=O)[O-])s1	4	-2	2	-3	.
NC(=NC(=O)c1ccc(OC(F)(F)F)cc1)c1ccc(C(F)(F)F)cn1	2	7	3.8*	0	0
Cc1ccc(NC(=O)CSc2nc3c(c(=O)[nH]2)CCC3)c(C)c1	9	-1	7.4*	-1	2
CN(C)S(=O)(=O)c1ccc(N2CCCC2)c(C(=O)Nc2nc3ccccc3s2)c1	4	4	0	6	.
CC(C)(C)NCC(O)COc1ccccc1C(C)(C)C (stereo not drawn)	-6	-7	1	0	.
CCN1CCN(c2cc(C)c3cc(NC(=O)CCC(=O)Nc4ccc(OC)c(OC)c4)ccc3n2)CC1	0	-2	0	4	.
O=C(CNCC1CCCO1)Nc1ccc([N+](=O)[O-])cc1C(=O)Nc1ccccc1F (stereo not drawn)	1	18	0	-8	.
O=C(COC(=O)c1cccc(Br)c1)NCCNC(=O)COC(=O)c1cccc(Br)c1	3	4	7.4*	-5	0
O=C(Nc1ccccc1)N1CCN(Cc2ccc(Cl)cc2)CC1	-6	-3	0	7	.
O=C1[C@H]2C(c3ccccc3)=NN(c3ccccc3)[C@H]2C(=O)N1c1ccccc1	-2	32	0	3	.
CN(C)S(=O)(=O)c1cccc(NC(=O)c2ccc(COc3ccccc3)cc2)c1	1	25	3.1*	3	1
SMILES	GC-B act	FAS-TE inh	aDG glyco up	GC-A act	aDG glyco conf
O=C(Nc1ccc(OC(F)(F)F)cc1)c1ccc2nccnc2c1	-1	-3	5.5*	-1	0
Nc1ccn([C@@H]2O[C@H](C(=O)NCC(=O)N3CCOCC3)[C@@H](O)[C@H]2O)c(=O)n1	-2	.	.	-1	.
C=CCNC(=S)N/N=C(\C)c1ccc(OC)cc1	-4	-2	12*	8	1
COc1ccc(C2CC(=O)C(c3cccc(Cl)c3)=CN2Cc2ccccc2)cc1 (stereo not drawn)	2	.	.	-1	.
O=C(NCCN1CCOCC1)c1ccc(Cl)c(S(=O)(=O)N2CCCCCC2)c1	0	-8	4.7*	1	-1
CCOC(=O)CN(C(=O)COc1nc(-c2ccccc2)cc(C)c1C#N)c1ccc(C)cc1	-5	49	0	-4	.
CC[N+](C)(CC)CC(O)COCC1COc2ccccc2O1 (stereo not drawn)	-1	-13	4.6*	0	-1
O=C(COC(=O)c1cccc(S(=O)(=O)N2CCOCC2)c1)Nc1ncc(Cl)cc1Cl	-2	-4	0	-1	.
CC(C)NC(=S)N/N=C1\CCCCC1C1CCCCC1 (stereo not drawn)	8	20	7.2*	4	0
O=C(CN1C(=O)c2ccc(Br)cc2C1=O)NCC1CCCO1 (stereo not drawn)	2	-3	5.5*	3	1
C[C@H](O)[C@@H]1CN2CCc3ccc(-c4ccc5c(c4)OCO5)cc3[C@@H]2C[C@@H]1N(C)CC1CCCCC1	-5	.	.	-3	.
COCC(=O)Nc1ncc(S(=O)(=O)c2ccc([N+](=O)[O-])cc2)s1	8	0	0	0	.
CNC(=O)c1c(NC(=O)c2ccc(S(=O)(=O)N3CCCC3)cc2)sc2c1CCN(C(C)C)C2	5	.	.	5	.
O=C(Nc1ccc(Cl)cc1)N1CCCN(Cc2ccc(F)cc2)C1	-8	-2	7.8*	-16	1
COc1cc(NC(=O)c2c(F)c(F)c(F)c(F)c2F)c(OC)cc1Cl	-20	16	7.7*	-19	0
O=C(O)C1(Nc2ccc(Cl)cc2)CCCC1	3	-5	0	1	.
CCCCCCCCN1C(=O)[C@@H](CC(=O)NCCCN2CCCC2=O)C[C@@]2(C(=O)OC)C1=C[C@H](C1CCCC1)O[C@@H]2C	4	.	.	1	.
COc1ccccc1CCC(=O)OCC(=O)c1c(N)n(CC(C)C)c(=O)n(C)c1=O	1	12	6.5*	2	-1
O=C(NCCc1ccccc1)c1ccc(-c2ccc(F)cc2)o1	0	9	5.1*	-2	-1
CCN(C(=O)c1ccc(C(C)(C)C)cc1)c1nnc(Cn2nnc3ccccc32)s1	6	23	7.9*	2	3
CCCCc1c(-c2ccccc2OC)ncn1Cc1ccccc1Cl	-6	.	.	-14	.
Cc1cc(Nc2cccc(F)c2)cc(=O)n1-c1cccc(F)c1	0	.	.	5	.
O=C(CSc1nnc(-c2cccs2)o1)Nc1cc(Cl)cc(Cl)c1	-4	.	.	-1	.
CC(C)NC(=O)Cn1cc(C(=O)C2CC2)c2ccccc21	5	-9	11*	0	0
O=C(Nc1ccncc1)c1ccc(-c2ccccc2)cc1	-3	-3	9.1*	2	2
O=C(NCCN1CCC(Cc2ccccc2)CC1)C1CCCN(S(=O)(=O)c2cccs2)C1 (stereo not drawn)	-1	.	.	-4	.
CC(=O)N1c2ccccc2S(=O)(=O)c2c1ccc1ccccc21	-2	25	13*	-4	0
